Rows were chosen to be rich in hits. Some 1.5% of all compounds tested hit in one or more screens of this group.
TLR4 MyD88 comp – blocks binding of human TLR4 to MyD88. O00206+Q99836. HeLa CL3-4 TLR4/MyD88 BLA complementation, FRET ratio. inhibition, % at 8.4 µM. actives 0.18% (n = 200,000). AID 861; in the data active = inhibition above about 25%;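 also: 0% = vehicle and 100% = reference inhibitor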
NOD2-RIPK2 inh – NOD2-RIPK2 protein interaction inhibition; O43353; CHO BLA complementation NOD2-RIPK2, CCF4 ratio; inhibition, % at 4.98 µM; actives 0.38% (n = 360,000); AID 624267; in the data active = inhibition above about 21%;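 also: 0% = vehicle only and 100% = reference blocker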
Myeloid diff MLP – promotes myeloid progenitor differentiation; ER-HoxA9 myeloid progenitors, lysozyme-GFP differentiation, flow cytometry; AID 624256; actives 1% (n = 360,000); calls only at 10 µM;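 active = normalized GFP-positive differentiation at or above the plate's own cutoff, the solvent-only control mean plus 3 SD; inconclusive = no clear call, values can overlap the other calls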;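 also: cells exposed to compound for four days before flow analysis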
TLR9-MyD88 inh – inhibitors of human TLR9-MyD88 binding; Q9NR96+Q99836; CHO BLA complementation TLR9-MyD88, CCF4 FRET ratio; inhibition, % at 4.98 µM; actives 0.21% (n = 340,000); AID 504734;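 active = inhibition above the mean over all tested compounds plus 3 SD, cut at about 21% in these data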;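 also: 0% = DMSO only wells and 100% = clavulanate BLA inhibitor control wells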
* = called active by the depositor; i = inactive; ? = inconclusive; . = no result shown; + = active, no number; ! = a repeat was not active.

SMILES	TLR4 MyD88 comp	NOD2-RIPK2 inh	Myeloid diff MLP	TLR9-MyD88 inh
C/C(=N/Nc1nc(-c2ccccc2F)nc2ccccc12)c1ccccc1O	.	1	+	-7
CC1CC(NC(=O)c2c(O)nc3ccccn3c2=O)CC(C)(C)C1 (stereo not given)	.	-5	.	3
CN1C(C(=O)Nc2ccccn2)=C(O)c2sccc2S1(=O)=O	-8	-4	+	-2
CCN(C(=O)C1CCN(S(=O)(=O)c2ccc3c(c2)oc(=O)n3C)CC1)c1cccc(C)c1	3	-1	+	-7
O=C(NCc1ccccc1)C(c1cc2ccccc2o1)n1c(=O)c(-c2ccccc2)nc2ccccc21 (stereo not given)	.	1	i	.
CCC(C)/C(C)=N/NC(=O)c1ccc(COc2ccc(Cl)c(C)c2)cc1 (stereo not given)	-4	-1	+	-10
CSc1cccc(N2CC(C(=O)N(Cc3nnc(-c4ccccc4Cl)o3)C3CC3)CC2=O)c1 (stereo not given)	.	-10	+	7
O=C(c1cc(Cl)cc(Cl)c1)N1CCC2CC1c1cc(N3CCCCC3)ccc12 (stereo not given)	.	9	i	2
CC(=O)Nc1ccc(NS(=O)(=O)c2ccc3ccccc3c2)cc1	0	-9	+	0
CCCNC(=O)C[C@H]1CC[C@@H]2[C@H](COC[C@@H](O)CN2C(=O)c2ccccn2)O1	.	1	i	.
COc1ccc(C2C(C(N)=O)=C(C)Nc3nc(CCCO)nn32)cc1 (stereo not given)	.	5	i	2
Oc1ccc(Cl)cc1/C=C/c1ccc2cccc(O)c2n1	-4	5	i	13
COc1ccc(CNC(=O)c2cc(C3CC3)nc3c2cnn3C(C)C)cc1	.	6	i	-8
O=C(Nc1ccccc1N1CCCC1)c1ccc([N+](=O)[O-])o1	.	-12	+	-1
CN(C)CCNC(=O)/C(=C/c1ccc(-c2ccc(Cl)cc2Cl)o1)NC(=O)c1ccccc1	-9	-2	+	3
Cc1ccc2c(c1)c1c3n2CCCNC3CCC1 (stereo not given)	13	3	i	-12
COc1ccc(CCNc2nc(-c3ccc(F)cc3)c(CC(=O)O)s2)cc1OC	.	4	+	-6
CCn1ccc2cc(OC)ccc2c1=S	8	7	i	-9
COc1ccc(NC(=O)c2cc(C3CCCCN3C(=O)CCCc3ccccc3)on2)c(C)c1 (stereo not given)	.	-2	i	.
CSCC[C@H](NC(=O)Cc1ccc(Cl)cc1)C(=O)N1CCC2(CC1)NCCc1[nH]cnc12	.	-4	+	-8
CCOc1ccccc1N1CCN(C(=O)c2cc(-c3cccnc3)nc3c(Cl)cccc23)CC1	.	-12	+	-13
COCc1cc(C)nc(SCC(=O)Nc2ccccc2N2CCOCC2)c1C#N	.	-6	i	3
O=C(C1CCCN(S(=O)(=O)c2cccc3nonc23)C1)N1CCN(c2cccc(Cl)c2)CC1 (stereo not given)	-9	-3	+	-6
CCOc1ccc(OCc2ccc(C(=O)N/N=C(\C)c3ccccn3)cc2)cc1	23	-4	?	4
CC1CCc2nc(N)c(C#N)c(-c3ccncc3)c2C1 (stereo not given)	4	0	+	-6
SMILES	TLR4 MyD88 comp	NOD2-RIPK2 inh	Myeloid diff MLP	TLR9-MyD88 inh
C[C@@H]1C=C(C(=O)N2CCN(C)CC2)O[C@H](OCc2ccc(CO)cc2)C1	-5	-8	i	6
CC(=O)O[C@@H](Cc1ccc(O)cc1)C(=O)CC(C)C	.	-7	i	.
COc1ccc(Cn2cc(CN(C)C3CN(Cc4cn(Cc5ccc(OC)cc5)nn4)S(=O)(=O)C3)nn2)cc1 (stereo not given)	.	-4	i	.
COC(=O)[C@]12CCCCC=C1N(Cc1ccc(Cl)cc1Cl)C(=O)[C@H](CC(=O)NCCC(C)C)C2	.	3	i	.
COc1ccc(O)c(CN2CCCC(N3CCN(c4ccc(F)cc4)CC3)C2)c1 (stereo not given)	.	-4	i	-8
COc1ccc(NC(=O)C2c3ccccc3OCC(=O)N2Cc2ccco2)cc1 (stereo not given)	.	-8	i	.
COc1ccc(F)cc1C1=CC(=O)C[C@H](c2ccc3c(c2)OCO3)C1	.	9	+	-7
COC(=O)C[C@@H]1OC[C@H](Cc2ccccc2)N1S(=O)(=O)c1ccc(C)cc1	.	-15	i	.
COc1ccc(CN(C)C[C@@H]2OCc3cnnn3CCCC(=O)N([C@@H](C)CO)C[C@H]2C)cc1	.	1	i	-9
O=C(O)C1=CCC(c2ccc(Cl)c(Cl)c2)N(S(=O)(=O)c2ccc(F)cc2)C1c1cccc(F)c1 (stereo not given)	.	-19	i	.
O=[N+]([O-])c1ccc(NN=Cc2ccccc2)nc1	.	14	i	4
COCCNc1nnc(Cc2ccccc2)c(=O)[nH]1	.	-5	+	1
Cc1ccc(NC(=O)CCc2nnc3ccc(NCc4ccco4)nn23)cc1F	.	6	+	1
CC(C)c1ccc(N(C)C(=O)Cc2c(C(=O)O)n(C)c3ccccc23)cc1	.	-8	+	-5
COc1ccc(NC(=O)N2CCN(c3nc(-c4cccc(OC)c4)cs3)CC2)cc1	-9	-7	+	0
CCn1c(SCC(=O)N2CCN(c3ccc(Cl)cc3)CC2)nc2ccccc2c1=O	-12	-6	i	-3
Oc1c(C=Nc2ccccc2)sc(=S)n1Cc1ccccc1	10	-14	+	-2
O=C(COC(=O)c1cnccn1)c1ccc(OC(=O)c2ccccc2)cc1	-5	-3	i	-9
CN1\C(=C/C=C/C=C/C=[N+](C)C)C(C)(C)c2ccccc21	-11	-4	+	4
COc1cc(OC)nc(Nc2nc(CN)cs2)n1	.	2	i	.
O=C(NCCn1cc(SCc2ccc(F)cc2)c2ccccc21)c1ccccc1F	9	-3	+	-7
Cc1cnc2nc(-c3ccccc3)ccc2c1	.	-9	i	.
CC(C)OC(=O)N(C)C[C@@H]1OCc2ccccc2-c2c(n(C)c3ccccc23)C(=O)N([C@@H](C)CO)C[C@H]1C	.	-2	i	6
COCCCNCCOc1ccccc1-c1ccccc1	-19	-1	i	-6
CCC(C)Sc1cc(-c2nc3ccc(C)cn3c2NCc2ccccc2)ccc1OC (stereo not given)	.	27*!	i	-3
SMILES	TLR4 MyD88 comp	NOD2-RIPK2 inh	Myeloid diff MLP	TLR9-MyD88 inh
N#CCC(=O)Nc1ccc(C(=O)NCC(c2ccco2)N2CCCCC2)cc1 (stereo not given)	-3	-3	+	9
Cc1c(Cc2ccccc2)c(=O)oc2c(C)c(OCc3nn[nH]n3)ccc12	-2	-5	i	-6
CN1CCN(c2ccc(S(=O)(=O)N3CCCCC3)cc2NC(=O)/C=C/c2ccc(OC(F)F)cc2)CC1	.	4	i	8
CC(Oc1ccccc1)C(=O)NNC(=O)c1cccs1 (stereo not given)	12	7	+	7
COc1cc(C=C2C(=O)c3ccccc3C2=O)cc(OC)c1	.	-8	+	-6
O=C(NCCCN1CCOCC1)c1ccc(Sc2ccc(Br)cc2)c([N+](=O)[O-])c1	2	-4	+	3
